Source: PubChem BioAssay (The Scripps Research Institute Molecular Screening Center)
FBW7 act: activators of human E3 ligase FBW7; Q969H0; AlphaScreen FBW7–phospho-cyclin E peptide binding, activator screen; normalized activity (activation), % at 26.1 µM; 650,000 compounds, 0.13% hits; AID 1259310; in the data active = normalized activity above about 1.9%;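 also: purified mutant Fbw7 with reduced substrate affinity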
GPR151 ag: activators of human GPR151 | Q8TDV0 | PathHunter beta-arrestin GPR151 cells, luminescence | activation, % at 11.2 µM | 650,000 compounds, 1% hits | AID 1508602; in the data active = activation above about 4.9%;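 also: 0% = median of compound wells and 100% = cells with positive control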
Target sequence (Q8TDV0 whole entry, looked up): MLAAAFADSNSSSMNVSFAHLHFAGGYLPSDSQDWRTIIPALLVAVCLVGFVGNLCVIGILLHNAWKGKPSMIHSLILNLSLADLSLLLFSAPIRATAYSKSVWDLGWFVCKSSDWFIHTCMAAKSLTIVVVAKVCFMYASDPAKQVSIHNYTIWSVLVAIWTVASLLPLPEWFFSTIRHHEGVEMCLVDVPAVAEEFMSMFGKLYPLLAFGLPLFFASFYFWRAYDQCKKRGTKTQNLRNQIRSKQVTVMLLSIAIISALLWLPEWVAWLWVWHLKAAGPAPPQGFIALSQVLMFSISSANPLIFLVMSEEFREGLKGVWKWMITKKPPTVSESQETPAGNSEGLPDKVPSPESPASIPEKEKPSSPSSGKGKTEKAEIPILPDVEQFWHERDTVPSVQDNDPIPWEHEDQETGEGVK
TEAD-YAP inh: TEAD-YAP interaction inhibition. inhibition, % at 9.12 µM. HEK-TIYL cells, TEAD-Gal4/YAP UAS-luciferase luminescence. 640,000 compounds, 1.4% hits; in the data active = inhibition above about 32%;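 also: 0% = median of test compound wells and 100% = reference inhibitor wells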
MITF primary: inhibitors of human MITF. 650,000 compounds, 0.91% hits. AlphaScreen MITF homodimerization, bead proximity signal. inhibition, % at 2.6 µM; in the data active = inhibition above about 50%;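 also: 0% = vehicle wells with protein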
MITF inh conf: human MITF inhibition, confirmation | inhibition, % at 2.6 µM | shares compounds with MITF primary | 4,700 compounds, 16% hits | AlphaScreen MITF homodimerization, biotin/His-MITF beads | AID 1259372;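 active = inhibition above a cutoff derived from the DMSO control wells, cut at about 28% in these data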;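 also: 0% = MITF dimer wells with DMSO only; inhibitors lower the bead chemiluminescence by keeping MITF from dimerizing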
AlphaScreen DR: AlphaScreen optical interference, dose response counter-screen. shares compounds with MITF primary. IC50, µM. 480 compounds, 6% hits. AlphaScreen optical interference counterscreen, cell-free; call rule not given here
AlphaScreen intf2: optically interferes with AlphaScreen signal; shares compounds with MITF primary; LysRS AlphaScreen counterscreen, signal interference, triplicate; inhibition, % at 2.6 µM; 4,700 compounds, 7.6% hits;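 active = inhibition above a cutoff derived from the DMSO control wells, cut at about 30% in these data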
* = called active by the depositor; x = not tested or not shown. Shown are actives, neighbours in structure and some others; about 3.4% of the full set was active somewhere.

SMILES	FBW7 act	GPR151 ag	TEAD-YAP inh	MITF primary	MITF inh conf	AlphaScreen intf2	others
CCC(C)c1ccccc1OCCOCCN1CCOCC1 (stereo unspecified)	-0.2	0.3	4.9	76.2*	-9.2	-5.4
COc1ccc(CNC(=O)CCCCCn2c(SCC(=O)NCCc3ccccc3)nc3cc4c(cc3c2=O)OCO4)cc1	0.0	-0.3	18.6	0.1	x	x
CCCCOC(=O)c1cc(-c2ccc(/C=C3\NC(=S)NC3=O)o2)ccc1Cl	0.2	-1.1	-6.2	8.2	x	x
O=C(Cc1ccc(Br)cc1)Nc1c[nH]c(=O)[nH]c1=O	0.5	0.3	6.8	0.7	x	x
O=C(N/N=C/c1ccccc1)c1cc(C2CC2)[nH]n1	0.1	-1.2	-39.4	10.8	x	x
O=C(NCc1cccnc1)c1cc2ccccc2o1	0.5	0.7	-14.5	51.5*	-4.6	-2.5
N#Cc1cccc(CN2CCC(NCCc3ccccc3)CC2)c1	0.1	-0.7	-9.6	17.2	x	x
N#C/C(=C\c1ccc(OC(=O)c2ccccn2)cc1)C(N)=O	0.0	-1.0	10.3	53.0*	30.9*	55.7*
Cc1nn(C(=O)c2ccc3c(c2)OCO3)c(N)c1-c1ccccc1	-0.1	-1.6	-31.9	51.6*	1.7	6.2
COc1ccccc1NC(=O)N1CCN(C)CC1	0.0	-0.6	7.8	51.6*	8.8	10.3
O=C(CN1N=C(c2ccc(Cl)cc2)CCC1=O)NC1CCCC1	0.1	3.5	0.1	-4.4	x	x
CCC(C)c1ccccc1OCCCN1CCN(CC)CC1 (stereo unspecified)	-0.5	0.0	5.0	63.2*	14.3	19.4
COc1cccc(NC(=O)c2sc3ncn(CC(=O)N4CCCC4)c(=O)c3c2C)c1	0.0	-0.7	-4.7	7.6	x	x
COc1ccc(-c2noc(CNC(=O)c3ccccc3-c3ccccc3)n2)cc1	0.0	1.4	7.7	1.9	x	x
CCOC(=O)c1c(NC(=O)c2cc(-c3ccccc3C)nc3ccccc23)sc2c1CCCCCC2	-0.1	-1.2	1.9	68.7*	6.8	6.4
Cc1ccccc1S(=O)(=O)NNC(=O)C(=O)NNc1ccccn1	-0.3	1.2	-0.6	53.7*	47.0*	75.1*
C/C(=N\NC(=O)c1cc(-c2cccs2)[nH]n1)c1ccc(O)cc1	0.0	-1.3	-6.3	-10.5	x	x
CCOC(=O)N1CCN(Cc2ccc(O)c3ncccc23)CC1	-0.8	-0.3	5.2	71.0*	50.0*	96.9*
COCC(C)NC(=O)c1ccc([N+](=O)[O-])cc1 (stereo unspecified)	0.2	-1.4	-0.8	-1.6	x	x
COc1ccccc1N1CCN(C(=O)CN2CCN(C)CC2)CC1	0.3	4.6	13.9	54.4*	1.8	-0.9
Cc1c(C)n(C(=O)CN2CCN(c3ccccn3)CC2)c2ccccc12	0.1	-1.5	-0.3	18.1	x	x
N#Cc1ccc(CSC2=Nc3ccccc3C3CC=NN23)cc1 (stereo unspecified)	0.1	-1.4	-2.9	10.9	x	x
CC(=O)N(C)c1ccc(OCC(O)CN2CCN(Cc3ccccc3)CC2)cc1 (stereo unspecified)	0.0	1.0	-7.2	82.1*	8.1	18.2
Cc1ccc(NC(=O)c2cc3ccccc3oc2=Nc2ccccc2F)cc1	0.1	-1.3	-1.5	8.2	x	x
O=C(NC(=S)Nc1ccc(Cc2ccncc2)cc1)c1ccc(Cl)cc1Cl	0.0	0.1	21.6	-1.6	x	x
SMILES	FBW7 act	GPR151 ag	TEAD-YAP inh	MITF primary	MITF inh conf	AlphaScreen intf2	others
CCOc1ccc(CN(CCc2ccc3c(c2)OCO3)Cc2cccnc2)cc1	-0.2	0.7	3.6	59.7*	-3.6	-4.3
CCOC(=O)C1CCN(C/C=C/c2ccccc2[N+](=O)[O-])CC1	0.6	-1.1	5.0	53.8*	-13.0	-6.7
CC(C)N(C(=O)COC(=O)c1cc(-c2ccco2)nc2ccccc12)C(C)C	0.0	-0.9	-3.8	53.6*	45.4*	7.4	AlphaScreen DR=>6.82
Cc1ccc(-n2nc3c(c2NC(=O)c2cccc(F)c2)CS(=O)(=O)C3)c(C)c1	0.2	-1.0	-3.2	11.6	x	x
CCN1CCN(CC(=O)N/N=C/c2ccc(Cl)c(Cl)c2)CC1	0.2	3.5	-3.5	67.8*	-5.8	2.7
CCN1CCN(CCCCOc2ccc(C)cc2I)CC1	0.6	-1.3	4.8	53.0*	9.4	15.2
COC(=O)C1Sc2[nH]c(=O)sc2C(c2ccc(OC)cc2)C1C(=O)OC (stereo unspecified)	0.4	1.5	-2.4	51.5*	-3.1	-1.9
Cc1nc(Nc2nc3ccccc3c(=O)[nH]2)nc2c(C)cccc12	0.1	-0.5	-3.1	4.0	x	x
CC(=O)Nc1ccc(N2CCN(C(=O)c3ccccc3)CC2)cc1	0.0	2.3	8.7	53.2*	-12.3	-2.9
C=CCNC(=O)/C=C/c1ccc(OCc2ccccc2)cc1	0.5	0.0	-4.9	11.1	x	x
COCC(=O)N1CCN(Cc2nc3ccccc3[nH]2)CC1	-0.5	2.0	-5.3	57.7*	3.1	14.7
COc1cc(OC)c(OC)cc1CN1CCN(Cc2cccc(Br)c2)CC1	-0.2	0.5	13.4	73.2*	11.4	21.5
O=c1cc(CN2CCN(c3ccccc3)CC2)occ1OCc1ccc(F)cc1	0.1	3.7	0.8	7.8	x	x
CC(Sc1nnc(-c2ccncc2)o1)C(N)=O (stereo unspecified)	-0.1	-1.5	1.2	4.5	x	x
CC(=O)c1cccc(N=Cc2ccc(OC(=O)c3ccccn3)cc2)c1	-0.3	-2.4	-7.1	19.8	x	x
COc1ccccc1C1(NC(=O)CCn2cccn2)CCCC1	0.1	1.9	4.6	14.9	x	x
CCc1ccc(CNc2ccc(N3CCOCC3)c(C(=O)O)c2)cc1	0.2	-0.3	-4.1	51.6*	0.3	14.9
CCN1CCN(C(=O)C2CCN(Cc3ccc(Cl)c(Cl)c3)CC2)CC1	0.5	-0.5	3.0	63.4*	-14.7	-5.2
COc1ccc(OC)c(/C=N/NC(=O)c2[nH]ncc2Br)c1	0.5	-1.7	-33.2	12.3	x	x
COC(=O)c1c(NC(=O)c2cccc(F)c2)sc2c1CCCC2	0.2	-0.1	9.5	-0.7	x	x
Cc1ccc2nc(CN3CCN(c4ccccc4F)CC3)nc(N)c2c1	-0.1	1.3	-1.4	5.9	x	x
Oc1ccc(Cn2ccnc2)c2cccnc12	-0.4	-0.9	14.3	108.6*	112.2*	99.8*
COc1ccc(NC(=O)Cn2cnc3sc(C)c(C)c3c2=O)c([N+](=O)[O-])c1	-0.1	-1.5	-0.1	-12.9	x	x
Cc1cccc(-n2nc3c(c2NC(=O)/C=C\c2ccc4c(c2)OCO4)CSC3)c1C	-0.1	0.7	3.3	4.8	x	x
C=CC1=C(C)C2=Cc3c(C=C)c(C)c4[n]3[Sn+2][n]3c(c(C)c(CCC(=O)O)c3=CC3=NC(=C4)C(C)=C3CCC(=O)O)=CC1=N2	-0.1	0.4	x	54.6*	62.5*	-17.3	AlphaScreen DR=>6.48
Cc1ccccc1N(CC(=O)N1CCCC1)S(=O)(=O)c1ccc(Cl)cc1	0.1	-0.1	-11.6	18.9	x	x
Cc1cc(C)cc(NS(=O)(=O)c2ccc3c(c2)OCC(=O)N3)c1	-0.3	1.2	-12.5	-7.6	x	x
CC(=O)Nc1ccc(CNC2CCN(Cc3ccccc3)CC2)cc1	0.2	-0.8	11.2	79.3*	1.6	2.5
